Screen size: about 340,000 compounds; about 1,000 (0.29%) were called active. A selection follows. Potency and affinity values are given separately. Values without a mark were called inactive. Rule as the data show it: inconclusive = inhibition above about 27% without an active follow-up result; inactive = below that.

The assay in a line: H1N1 influenza NS1A inhibitors, functional cell based assay (AID 504329). To be noted: percent inhibition, at 12.5 µM, active compounds read high.
Consider `CCc1cc(C(=O)N2CCCC(C(=O)c3ccc(Oc4ccccc4)cc3)C2)n(C)n1` (centres undefined), for which the inhibition was -0.31%.
For `COc1ccc(NC(=O)c2ccc(NC(=O)CN(C)CC(=O)Nc3c(C)cccc3C)cc2)cc1` the value was -7.57%; for `C/C=C\C=C\C(=O)N1CC2(CC(c3cccc(NC(=O)CC(c4ccccc4)c4ccccc4)c3)=NO2)C[C@H]1C(N)=O` (some centres undefined), 2.26%; for `COCCCNC(=O)c1cc(=O)n(Cc2ccc(Cl)cc2)c2ccccc12`, 6.81%.
For `CCCCCc1cc(=O)oc2c(C(CCN(CC)CC)c3cc(OC)c(OC)c(OC)c3)c(OC)cc(OC)c12` (centres undefined) the value was 9.43%.
Regarding `CCCCCc1cc(=O)oc2c(C(CCN3CCCC(C)C3)c3ccc4c(c3)OCO4)c(OC)cc(OC)c12` (centres undefined), the inhibition is 16.4%.
For `CCCCCc1cc(=O)oc2c(C(CCN3CCCC(C)C3)c3ccc(OC)cc3)c(OC)cc(OC)c12` (centres undefined) the value was 8.01%; for `CCCCCc1cc(=O)oc2c(C(CCN(CC)CC)c3ccc(OC)cc3)c(OC)cc(OC)c12` (centres undefined), 5.11%.
For the compound `CCCCCc1cc(=O)oc2c(C(CCN3CCCCC3)c3ccc(OC)cc3)c(OC)cc(OC)c12` (centres undefined), the inhibition was 18.7%.
With `CCCCCc1cc(=O)oc2c(C(CCN3CCN(c4ccccc4)CC3)c3ccc(N(C)C)cc3)c(OC)cc(OC)c12` (centres undefined), the inhibition was -11.8%.
For the compound `Nc1nnc(SCC(=O)NCCNC(=O)CSc2nnc(N)s2)s1`, the inhibition is -11.3%.
For `Cc1noc(-c2ccc(Cl)cc2)c1C(=O)O/N=C(\N)c1ccc(C(C)(C)C)cc1`, the inhibition is 12.5%.
For `O=C(CN1CCCCC1)N=Nc1c(O)[nH]c2ccccc12`, the inhibition is -8.88%.
For `Cc1ccc(-c2nnc(N3CCCCC3)c3ccccc23)cc1S(=O)(=O)N(C)C` the value was -3.68%; for `CS(=O)(=O)Oc1ccc2c(c1)O/C(=C\c1cccc([N+](=O)[O-])c1)C2=O`, 7.03%; for `CS(=O)(=O)c1ccc(S(=O)CC(=O)OCc2ccccc2)c([N+](=O)[O-])c1` (centres undefined), 11.4%.
For `COc1ccccc1OCCOC(=O)Nc1ccccc1` the value was -11.2%.
As for `O=C1/C(=C\c2ccc(O)c(O)c2)C(c2ccccc2)=NN1c1ccccc1`, the figure is 23.5%.
`COc1cc(/C=C2/C(=O)N(c3ccc(C(=O)O)cc3)N=C2C)cc(OC)c1O`: the inhibition is 13.2%.
For `COc1cc(/C=C2\C(=O)N(c3ccc(NC(C)=O)cc3)N=C2c2ccccc2)ccc1O` the value was 12.5%.
As for `COc1cc(/C=C2/C(=O)N(c3ccc(Br)cc3)N=C2C)cc(OC)c1OC`, the figure is 3.78%; as for `CCOC(=O)C1CCC(CN(Cc2ccccc2)S(=O)(=O)c2ccc([N+](=O)[O-])cc2)CC1` (centres undefined), 6.67%; as for `CCOC(=O)c1ccc(COc2ccc(C(C)C)cc2)o1`, -6.49%.
As for `O=C1CSC(=S)N1N=Cc1cccc2ccccc12`, the figure is 13.2%; as for `CCOc1cccc(/C=N/N=C/c2cccc(OCC)c2O)c1O`, -10.6%.
Take `CCOc1cccc(/C=N/N2C(C)CCCC2C)c1O` (centres undefined): the inhibition was -10.1%.
As for `Cc1ccccc1/C=N/N1C(=O)CSC1=S`, the figure is -0.54%; as for `COc1ccccc1C=NN1C(=O)CSC1=S`, 1.86%.
As for `O=C1CSC(=S)N1/N=C/c1ccc(O)c(O)c1O`, the figure is -1.09%.
`CC(=O)O[C@H]1[C@H](O)[C@H](Oc2c(O)c(C)c3c4c2[C@@H](C)CC[C@@H]4[C@@H](C)C[C@H]3C=C(C)C)O[C@@H](C)[C@H]1O`: the inhibition is 4.02%.
On to `COc1ccc(-c2nc3ccccc3c(=O)n2CC(C)C)cc1`, for which the inhibition is -17.7%.
In the case of `CCN1C(=NCCCOC(C)C)N[C@@H](CCc2ccccc2)[C@H](C(=O)NCCCOC(C)C)[C@H]1C`, the inhibition is 7.63%.
For `COc1ccc(OC)c(C(=O)N(C)C2CCCN(Cc3ccccc3F)C2)c1` (centres undefined) the value was 2.52%; for `COC(=O)C1=C(c2c(C)noc2C)C[C@@H]2CC[C@H]1N2C(=O)NCCCOC(C)C`, -1.03%.
As for `COC(=O)C1CCN(C(=O)/C=C/c2ccc(OC)cc2)CC1`, the figure is 1.45%.
As for `CCOc1ccccc1OCCCC(=O)ON=C(N)c1ccccc1`, the figure is -17.2%; as for `COc1ccc(-c2c(NC(=O)c3ccco3)oc3ccccc3c2=O)cc1OC`, 9.22%; as for `CCOc1ccccc1OCCNC1CCCC1`, -3.47%.
For the compound `CCOc1ccccc1C(=S)NC1CCCCC1`, the inhibition was -0.78%.
As for `CC(C)C[C@@H]1CN=C(N)N1C[C@@H]1CCCN1C[C@@H](C(C)C)N1C[C@@H](Cc2ccccc2)N(CCCC2CCCC2)C1=N`, the figure is 0.6%; as for `CCOc1ccc(S(=O)(=O)Nc2ccc(C(=O)NCC(C)(C)N3CCOCC3)cc2)cc1`, -9.51%; as for `O=C(O)c1cc(S(=O)(=O)Nc2ccccc2C(=O)O)ccc1O`, -2.33%.
As for `O=C(O)c1cc(S(=O)(=O)O)ccc1O`, the figure is -4.88%; as for `O=C(NNC(=O)c1cc(-c2cccc(Br)c2)nc2ccccc12)c1csc(N2CCOCC2)n1`, -7.9%.
For `COc1cc([N+](=O)[O-])cc(/C=N/NC(=O)c2cncc(Br)c2)c1O` the value was -13.3%; for `COc1cc([N+](=O)[O-])cc(/C=N/NC(=O)c2ccc(NC(=O)c3ccc(C)cc3)cc2)c1O`, -0.59%.
On to `Oc1ccc(Br)cc1/C=N/Nc1ncc(-c2ccccc2)cn1`, for which the inhibition is -1.12%.
For the compound `Cc1cc(C)nc(N/N=C/c2cc(Br)ccc2O)n1`, the inhibition was 8.15%.
With `COc1cc(/C=N/NC(=O)c2ccc(C)nc2)cc([N+](=O)[O-])c1O`, the inhibition is -21.2%.
For `O=C(N/N=C/c1cc2c(cc1Cl)OCO2)c1ccncc1` the value was -1.41%; for `O=C(N/N=C/c1ccncc1)c1ccncc1`, 0.03%; for `COc1cc([N+](=O)[O-])cc(/C=N/NC(=O)c2cccnc2)c1O`, -13.7%.
As for `Cc1ccc([N+](=O)[O-])cc1S(=O)(=O)Nc1ccc(OCC(=O)N2CCOCC2)cc1`, the figure is -6.07%; as for `COC(=O)c1ccccc1S(=O)(=O)NC(=O)c1ccccc1`, -2.87%; as for `CCOC(=O)C1CCN(CCC(=O)Nc2ccc(Br)cc2)CC1`, -10.6%.
For `CC(Sc1nnc2ccccn12)C(N)=O` (centres undefined) the value was 7.97%; for `Cc1ccc(S(=O)(=O)Nc2ccccc2C(=O)N2CCCCC2)cc1`, -16.7%.
Consider `COc1ccc(C(=O)Nc2cccc(C)n2)cc1S(=O)(=O)N1CCCc2ccccc21`, for which the inhibition was 8.43%.
As for `CC(C)(C)OC(=O)N1C[C@H](O)C[C@H]1C(=O)OCC(=O)c1ccc([N+](=O)[O-])cc1`, the figure is 9.24%.
For `CN(CC(=O)Nc1ccc(Cl)c(S(=O)(=O)N2CCOCC2)c1)C(=O)c1cccs1` the value was -3.85%; for `Cc1cnc(C)c(N2CCN(Cc3cn(C)nc3-c3cccc(Cl)c3)CC2)n1`, -9.06%.
As for `COC(=O)C(C(=O)OC)[C@@H]1C=C[C@H](C[N+](=O)[O-])N(C(C)=O)C1`, the figure is -12.3%; as for `CCCOc1ccc(CNC(=O)C2CCN(c3nnc(N4CCCC4=O)s3)CC2)cc1`, -2.57%.
For the compound `Cc1ccccc1NC(=O)c1c(Cl)nc(C)c(Cl)c1C`, the inhibition is -3.05%.
Consider `O=C(NCc1ccncc1)C1CCC(=O)N(CCc2ccc(Cl)cc2)C1` (centres undefined), for which the inhibition was -3.67%.
As to `O=C(CNC(=O)c1ccncc1)N/N=C/c1cc(Br)ccc1O`, the inhibition was 2.02%.
For `O=C(NCC1CCCO1)C(=O)N/N=C/c1cccc(Cl)c1` (centres undefined) the value was 1.01%; for `O=C(N/N=C/c1cc([N+](=O)[O-])ccc1O)c1ccncc1`, -34.5%; for `COc1ccc(C(=O)N/N=C/c2cc(Br)ccc2O)cc1OC`, -6.16%.
For `O=C(NCC1CCCO1)C(=O)N/N=C/c1ccc(O)c(Cl)c1` (centres undefined), the inhibition is 11.2%.
On to `COc1ccc(Br)cc1/C=N/NC(=O)C(c1ccncc1)N1CCOCC1` (centres undefined), for which the inhibition was 2.7%.
For `Cc1ccc(C(=O)N/N=C\c2cc3c(cc2Br)OCO3)cn1` the value was -7.88%.
Consider `Cc1ccc(/C=N/NC(=O)C(c2ccncc2)N2CCOCC2)cc1` (centres undefined), for which the inhibition is 3.83%.
For `COC(=O)c1ccc(N2CCN(C)CC2)c(NC(=O)COc2cccc(C)c2)c1` the value was 8.25%; for `CC12CCC(=O)N1C(C(=O)Nc1ccccc1N1CCOCC1)CS2` (centres undefined), 1.95%; for `O=C(CCCC(=O)Nc1ccc(Br)cc1)N/N=C/c1ccccc1`, -7.56%.
As for `CNC(=S)NN=C(C)CCCC(C)=NNC(=S)NC`, the figure is -24.1%.
As for `O=C1c2cccc([N+](=O)[O-])c2C(=O)N1C1CCCCC1`, the figure is -11.8%; as for `CN1CCN(C(=O)CNC(=O)C23CC4CC(CC(C4)C2)C3)CC1`, -0.78%; as for `O=C(N/N=C/c1cccnc1)c1cccc(Cl)c1`, -19.1%.
Regarding `O=C(N/N=C/c1cc(Cl)ccc1O)c1ccc(Br)cc1`, the inhibition was -2.86%.
For `O=C(N/N=C/c1coc2ccc(Cl)cc2c1=O)c1ccncc1` the value was 2.11%; for `O=C(N/N=C/c1ccc(Cl)cc1Cl)c1ccncc1`, -7.47%; for `COc1ccc(/C=C(\NC(=O)c2ccco2)C(=O)N2CCOCC2)cc1`, 10.3%.
For `CCN(CC)Cc1cc(C(C)(C)C)cc(N2CCOCC2)c1O` the value was 3.29%; for `CCc1cc(=O)[nH]c(SCCc2ccccc2)n1`, 1.92%.
For `O=C(NC1CCCC1)C1CCCN1C(=O)Nc1ccccc1` (centres undefined) the value was 7.61%.
For the compound `CCOc1cccc(-c2c(C(=O)N/N=C(\C)c3ccncc3)nnn2-c2nonc2N)c1`, the inhibition was 0.12%.
For `CCOc1cccc(-c2c(C(=O)N/N=C(\C)c3cccnc3)nnn2-c2nonc2N)c1`, the inhibition was -0.26%.
